For four compounds, Inhibition results are on record in ChEMBL document CHEMBL1157539, “Thousands of chemical starting points for antimalarial lead identification” (Nature, 2010).

What all share (assay type): functional
For experiment [1], the system named is Plasmodium falciparum. Put plainly: GSK_TCMDC: Inhibition of Plasmodium falciparum 3D7 in whole red blood cells, using parasite LDH activity as an index of growth. Test compounds present at 2uM.
In experiment [2] the test system is Plasmodium falciparum. Put plainly: GSK_TCMDC: Inhibition of Plasmodium falciparum Dd2 in whole red blood cells, using parasite LDH activity as an index of growth. Test compounds present at 2uM.
A further experiment has as its system HepG2. Put plainly: GSK_TCMDC: Percent inhibition of human HepG2 cell line. Test compounds present at 10uM.

By Inhibition is commonly meant the percentage by which the read-out fell short of the control. A high value points to a strong effect. On to `COc1ccc2nccc([C@@H](O)CN3CCC(NCc4nc5c(F)cccc5[nH]4)CC3)c2c1.O=C(O)C(=O)O`, for which the Inhibition was 100% in the experiment with Plasmodium falciparum [1], 6% in the experiment on Plasmodium falciparum [2] and 0% in the experiment on HepG2.

Regarding `O=C(/C=C/c1ccc(Cl)c(Cl)c1)NCCCCCN1CCN(C(=O)Nc2ccc(C(F)(F)F)cc2)CC1`, the Inhibition in the experiment with Plasmodium falciparum [1] was 99%; with Plasmodium falciparum [2], 0%; in the experiment with HepG2, 26%.

Take `Cc1cc(C(F)(F)F)cc(-n2ncc(-c3ccc(C(=O)NCc4ccccc4N)cc3)c2N)n1.O=C(O)C(F)(F)F`: the Inhibition in the experiment with Plasmodium falciparum [1] was 99%; with Plasmodium falciparum [2], 89%; with HepG2 it was 10%.

Consider `COc1ccc2cc(CNCCCCCCNCc3ccc4cc(OC)ccc4c3)ccc2c1.CS(=O)(=O)O`, for which the Inhibition with Plasmodium falciparum [1] amounted to 100%; with Plasmodium falciparum [2], 92%; in the experiment with HepG2, 100%.
